# Reference: PMC7862700, “An all-to-all approach to the identification of sequence-specific readers for epigenetic DNA modifications on cytosine”
# Experiments:
# Test in all cases: DAPPL (digital affinity profiling via proximity ligation, sequencing); 10 mM Tris-HCl pH 7.5, 50 mM NaCl, 1 mM DTT, 4% glycerol, room temperature, 30 min; GST-TFs on glutathione beads, 16-mer random dsDNA library, 0.1% formaldehyde crosslink after washing; high values mean tight binding
# FEV = target: T1, FEV (Homo sapiens, UniProt Q99581 1-238); details: protein: recombinant; tags: N-terminal GST; dsDNA, one strand shown
# T1 sequence: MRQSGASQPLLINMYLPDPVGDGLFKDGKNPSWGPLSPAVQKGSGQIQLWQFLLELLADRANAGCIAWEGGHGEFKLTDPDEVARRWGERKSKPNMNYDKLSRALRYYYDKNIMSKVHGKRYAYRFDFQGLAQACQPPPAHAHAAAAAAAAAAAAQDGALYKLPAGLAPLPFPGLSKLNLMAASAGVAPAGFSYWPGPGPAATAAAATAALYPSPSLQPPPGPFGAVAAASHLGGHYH
# Procedure, shortened: (§1)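 Human transcription factors were made in yeast as GST fusions, captured on glutathione beads and barcoded with DNA. With a tag-only sample included, the pool was incubated with 200 nmole of a random double-stranded 16-mer DNA library in Tris/NaCl/DTT/glycerol buffer at room temperature for 30 min, then crosslinked with 0.1% formaldehyde after washing, ligated by proximity, amplified and sequenced. For binding signal, each hexamer's read frequency for a factor is divided by its frequency for the tag-only sample.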
# ETV5 = ETV5 (Homo sapiens, UniProt P41161 1-510); details: protein: recombinant; tags: N-terminal GST; dsDNA, one strand shown
# Sequence of ETV5 (P41161 whole entry): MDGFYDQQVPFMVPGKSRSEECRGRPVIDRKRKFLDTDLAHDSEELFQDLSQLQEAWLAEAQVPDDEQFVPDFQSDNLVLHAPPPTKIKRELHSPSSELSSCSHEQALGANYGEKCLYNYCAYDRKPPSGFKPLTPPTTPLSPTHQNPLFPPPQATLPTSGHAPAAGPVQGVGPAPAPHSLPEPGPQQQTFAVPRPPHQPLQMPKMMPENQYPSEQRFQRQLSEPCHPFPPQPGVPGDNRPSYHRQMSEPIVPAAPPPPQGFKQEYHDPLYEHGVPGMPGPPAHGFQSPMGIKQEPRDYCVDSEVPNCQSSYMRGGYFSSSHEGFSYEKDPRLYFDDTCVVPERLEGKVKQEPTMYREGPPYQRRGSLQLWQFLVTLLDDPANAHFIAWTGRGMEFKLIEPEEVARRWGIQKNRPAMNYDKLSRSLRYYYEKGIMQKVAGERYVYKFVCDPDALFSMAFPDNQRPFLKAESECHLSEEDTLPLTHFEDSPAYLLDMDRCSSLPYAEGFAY
# Procedure, shortened: as §1
# HSF1 = HSF1 (Homo sapiens, UniProt Q00613 1-529); details: protein: recombinant; tags: N-terminal GST; chain copies: 3; dsDNA, one strand shown
# Sequence of HSF1 (Q00613 whole entry): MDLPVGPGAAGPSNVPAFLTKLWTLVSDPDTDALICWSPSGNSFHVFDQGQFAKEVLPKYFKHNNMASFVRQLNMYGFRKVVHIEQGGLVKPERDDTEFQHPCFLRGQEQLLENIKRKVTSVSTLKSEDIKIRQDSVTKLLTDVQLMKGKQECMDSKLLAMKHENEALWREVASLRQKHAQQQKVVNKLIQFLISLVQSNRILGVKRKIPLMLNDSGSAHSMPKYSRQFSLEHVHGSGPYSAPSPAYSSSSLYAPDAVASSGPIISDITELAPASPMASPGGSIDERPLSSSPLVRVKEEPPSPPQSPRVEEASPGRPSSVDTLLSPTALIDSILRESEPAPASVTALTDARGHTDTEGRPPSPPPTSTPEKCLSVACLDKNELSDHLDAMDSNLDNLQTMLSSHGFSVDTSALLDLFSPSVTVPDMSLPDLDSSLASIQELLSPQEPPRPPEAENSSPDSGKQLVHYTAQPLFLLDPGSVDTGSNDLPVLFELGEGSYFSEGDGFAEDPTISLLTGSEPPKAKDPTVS
# Procedure, shortened: as §1
# SPIC = target: T2, SPIC (Homo sapiens, UniProt Q8N5J4 1-248); details: protein: recombinant; tags: N-terminal GST; dsDNA, one strand shown
# T2 sequence: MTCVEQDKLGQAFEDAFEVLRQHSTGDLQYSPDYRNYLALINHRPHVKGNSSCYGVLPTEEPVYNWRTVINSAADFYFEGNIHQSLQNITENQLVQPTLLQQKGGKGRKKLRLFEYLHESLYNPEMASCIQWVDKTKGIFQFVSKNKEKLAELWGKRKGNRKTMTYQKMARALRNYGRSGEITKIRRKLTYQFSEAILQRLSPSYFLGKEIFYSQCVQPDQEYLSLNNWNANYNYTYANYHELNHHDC
# Procedure, shortened: as §1
# ELF4 = ELF4 (Homo sapiens, UniProt Q99607 1-663); details: protein: recombinant; tags: N-terminal GST; dsDNA, one strand shown
# Sequence of ELF4 (Q99607 whole entry): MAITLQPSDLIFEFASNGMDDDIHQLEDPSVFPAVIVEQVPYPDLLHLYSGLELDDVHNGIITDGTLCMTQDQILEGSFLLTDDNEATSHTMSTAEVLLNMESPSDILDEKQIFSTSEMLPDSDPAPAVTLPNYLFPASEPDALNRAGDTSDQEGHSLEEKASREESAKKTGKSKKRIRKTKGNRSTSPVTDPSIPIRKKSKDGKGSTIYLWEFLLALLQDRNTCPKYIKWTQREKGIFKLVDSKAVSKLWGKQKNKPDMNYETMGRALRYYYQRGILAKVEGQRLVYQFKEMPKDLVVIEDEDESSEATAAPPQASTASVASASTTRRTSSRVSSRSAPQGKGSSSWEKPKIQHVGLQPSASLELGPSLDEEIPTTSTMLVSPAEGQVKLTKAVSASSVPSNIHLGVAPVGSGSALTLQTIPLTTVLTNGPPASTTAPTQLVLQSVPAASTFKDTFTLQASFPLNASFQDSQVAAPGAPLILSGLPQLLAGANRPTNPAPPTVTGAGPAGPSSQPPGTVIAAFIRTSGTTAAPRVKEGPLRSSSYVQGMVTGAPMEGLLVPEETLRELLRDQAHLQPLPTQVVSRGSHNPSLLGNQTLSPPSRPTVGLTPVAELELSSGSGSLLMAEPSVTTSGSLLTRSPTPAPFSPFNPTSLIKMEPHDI
# Procedure, shortened: as §1
# ELK4 = target: T3, ELK4 (Homo sapiens, UniProt P28324-2 1-405); details: protein: recombinant; tags: N-terminal GST; dsDNA, one strand shown
# T3 sequence: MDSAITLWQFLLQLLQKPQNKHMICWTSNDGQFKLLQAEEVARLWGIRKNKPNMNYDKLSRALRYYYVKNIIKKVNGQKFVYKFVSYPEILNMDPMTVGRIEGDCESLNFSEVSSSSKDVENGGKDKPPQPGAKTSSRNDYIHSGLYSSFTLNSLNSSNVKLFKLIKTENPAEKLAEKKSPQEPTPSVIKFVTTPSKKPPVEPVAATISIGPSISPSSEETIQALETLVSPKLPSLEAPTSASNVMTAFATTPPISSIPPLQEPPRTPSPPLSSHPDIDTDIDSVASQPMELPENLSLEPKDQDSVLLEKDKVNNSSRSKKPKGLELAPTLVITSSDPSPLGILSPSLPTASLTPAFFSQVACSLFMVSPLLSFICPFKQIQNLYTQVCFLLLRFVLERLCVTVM
# Procedure, shortened: as §1
# ETV2 = target: T4, ETV2 (Homo sapiens, UniProt O00321 1-342); details: protein: recombinant; tags: N-terminal GST; dsDNA, one strand shown
# T4 sequence: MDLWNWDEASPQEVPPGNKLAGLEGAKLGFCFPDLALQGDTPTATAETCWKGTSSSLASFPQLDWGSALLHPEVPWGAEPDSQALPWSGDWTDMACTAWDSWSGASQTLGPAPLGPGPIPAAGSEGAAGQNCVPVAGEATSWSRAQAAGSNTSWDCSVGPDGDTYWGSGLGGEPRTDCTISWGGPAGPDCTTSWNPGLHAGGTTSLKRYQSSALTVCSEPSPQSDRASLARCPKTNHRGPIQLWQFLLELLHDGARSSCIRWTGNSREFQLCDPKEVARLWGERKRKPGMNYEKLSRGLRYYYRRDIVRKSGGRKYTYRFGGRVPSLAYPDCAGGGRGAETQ
# Procedure, shortened: as §1
# ELF3 = target: T5, ELF3 (Homo sapiens, UniProt P78545 1-371); details: protein: recombinant; tags: N-terminal GST; dsDNA, one strand shown
# T5 sequence: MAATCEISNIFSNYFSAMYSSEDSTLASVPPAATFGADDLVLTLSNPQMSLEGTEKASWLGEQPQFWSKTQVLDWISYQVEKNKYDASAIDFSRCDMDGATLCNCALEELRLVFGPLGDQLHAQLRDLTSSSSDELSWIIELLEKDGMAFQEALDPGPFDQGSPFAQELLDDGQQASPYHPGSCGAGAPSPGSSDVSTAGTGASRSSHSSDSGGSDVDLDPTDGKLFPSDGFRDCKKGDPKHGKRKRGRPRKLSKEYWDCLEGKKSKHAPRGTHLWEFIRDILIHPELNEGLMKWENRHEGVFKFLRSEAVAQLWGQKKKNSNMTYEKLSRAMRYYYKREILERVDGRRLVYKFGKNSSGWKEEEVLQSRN
# Procedure, shortened: as §1
# CRX = CRX (Homo sapiens, UniProt O43186 1-299); details: protein: recombinant; tags: N-terminal GST; dsDNA, one strand shown
# Sequence of CRX (O43186 whole entry): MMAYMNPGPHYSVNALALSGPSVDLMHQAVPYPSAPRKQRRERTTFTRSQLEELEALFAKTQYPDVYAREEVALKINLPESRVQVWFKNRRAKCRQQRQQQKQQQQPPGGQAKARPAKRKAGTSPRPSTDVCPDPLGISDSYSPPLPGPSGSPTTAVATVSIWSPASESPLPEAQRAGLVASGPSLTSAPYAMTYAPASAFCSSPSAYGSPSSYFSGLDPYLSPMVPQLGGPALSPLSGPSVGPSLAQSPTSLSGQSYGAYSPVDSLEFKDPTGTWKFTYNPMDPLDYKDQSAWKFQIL
# Procedure, shortened: as §1
# ETV1 = ETV1 (Homo sapiens, UniProt P50549 1-477); details: protein: recombinant; tags: N-terminal GST; dsDNA, one strand shown
# Sequence of ETV1 (P50549 whole entry): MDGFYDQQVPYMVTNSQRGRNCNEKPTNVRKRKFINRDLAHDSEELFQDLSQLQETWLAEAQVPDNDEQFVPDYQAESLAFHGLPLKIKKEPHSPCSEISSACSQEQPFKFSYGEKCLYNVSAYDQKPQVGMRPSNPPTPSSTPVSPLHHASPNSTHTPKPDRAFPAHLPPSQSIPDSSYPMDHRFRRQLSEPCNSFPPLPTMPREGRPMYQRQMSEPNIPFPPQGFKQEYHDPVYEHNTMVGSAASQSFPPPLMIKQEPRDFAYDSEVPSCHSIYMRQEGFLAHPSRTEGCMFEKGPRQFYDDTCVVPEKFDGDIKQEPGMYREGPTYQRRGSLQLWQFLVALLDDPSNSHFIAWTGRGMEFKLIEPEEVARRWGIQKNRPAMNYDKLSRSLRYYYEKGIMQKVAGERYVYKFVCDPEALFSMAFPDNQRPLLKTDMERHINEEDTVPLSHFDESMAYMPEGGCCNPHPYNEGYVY
# Procedure, shortened: as §1
# ERF = target: T6, ERF (Homo sapiens, UniProt P50548 1-548); details: protein: recombinant; tags: N-terminal GST; dsDNA, one strand shown
# T6 sequence: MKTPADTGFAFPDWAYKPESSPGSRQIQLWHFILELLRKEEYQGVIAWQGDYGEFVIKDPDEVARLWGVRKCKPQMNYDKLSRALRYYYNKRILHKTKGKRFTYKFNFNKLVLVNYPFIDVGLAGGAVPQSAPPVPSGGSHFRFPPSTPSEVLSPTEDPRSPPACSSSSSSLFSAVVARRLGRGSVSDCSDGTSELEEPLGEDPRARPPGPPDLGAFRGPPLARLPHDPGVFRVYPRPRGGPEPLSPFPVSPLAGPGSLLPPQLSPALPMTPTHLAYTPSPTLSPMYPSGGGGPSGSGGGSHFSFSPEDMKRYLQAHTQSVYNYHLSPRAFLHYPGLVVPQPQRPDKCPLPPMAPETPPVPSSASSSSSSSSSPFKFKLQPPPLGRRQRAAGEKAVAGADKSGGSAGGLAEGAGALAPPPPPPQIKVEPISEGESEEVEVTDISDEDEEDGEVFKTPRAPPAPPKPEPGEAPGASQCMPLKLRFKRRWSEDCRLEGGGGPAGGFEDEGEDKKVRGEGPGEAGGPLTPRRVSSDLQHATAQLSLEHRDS
# Procedure, shortened: as §1
# ETV3L = target: T7, ETV3L (Homo sapiens, UniProt Q6ZN32 1-361); details: protein: recombinant; tags: N-terminal GST; dsDNA, one strand shown
# T7 sequence: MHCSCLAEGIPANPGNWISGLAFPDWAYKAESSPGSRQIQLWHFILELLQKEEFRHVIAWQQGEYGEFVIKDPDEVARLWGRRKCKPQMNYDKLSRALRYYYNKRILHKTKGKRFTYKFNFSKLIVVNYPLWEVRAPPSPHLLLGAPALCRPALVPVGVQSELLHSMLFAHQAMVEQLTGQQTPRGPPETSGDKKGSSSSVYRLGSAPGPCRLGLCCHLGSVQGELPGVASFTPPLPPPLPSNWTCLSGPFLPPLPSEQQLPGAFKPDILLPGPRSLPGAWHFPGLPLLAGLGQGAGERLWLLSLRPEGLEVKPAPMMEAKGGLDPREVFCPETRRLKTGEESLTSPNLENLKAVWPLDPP
# Procedure, shortened: as §1
# ETS2 = target: T8, ETS2 (Homo sapiens, UniProt P15036 1-469); details: protein: recombinant; tags: N-terminal GST; dsDNA, one strand shown
# T8 sequence: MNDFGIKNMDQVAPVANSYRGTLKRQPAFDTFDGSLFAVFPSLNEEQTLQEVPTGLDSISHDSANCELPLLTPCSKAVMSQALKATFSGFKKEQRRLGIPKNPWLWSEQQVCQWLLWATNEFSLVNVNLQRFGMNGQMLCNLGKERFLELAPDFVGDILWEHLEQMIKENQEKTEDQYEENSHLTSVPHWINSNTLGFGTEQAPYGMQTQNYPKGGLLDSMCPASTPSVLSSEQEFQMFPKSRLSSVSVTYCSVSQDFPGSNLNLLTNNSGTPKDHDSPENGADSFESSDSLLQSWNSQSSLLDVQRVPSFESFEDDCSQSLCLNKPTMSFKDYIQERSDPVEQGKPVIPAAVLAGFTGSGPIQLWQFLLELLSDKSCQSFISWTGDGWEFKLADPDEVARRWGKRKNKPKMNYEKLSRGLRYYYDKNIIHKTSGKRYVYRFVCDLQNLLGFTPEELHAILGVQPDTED
# Procedure, shortened: as §1
# SPDEF = target: T9, SPDEF (Homo sapiens, UniProt O95238 1-335); details: protein: recombinant; tags: N-terminal GST; dsDNA, one strand shown
# T9 sequence: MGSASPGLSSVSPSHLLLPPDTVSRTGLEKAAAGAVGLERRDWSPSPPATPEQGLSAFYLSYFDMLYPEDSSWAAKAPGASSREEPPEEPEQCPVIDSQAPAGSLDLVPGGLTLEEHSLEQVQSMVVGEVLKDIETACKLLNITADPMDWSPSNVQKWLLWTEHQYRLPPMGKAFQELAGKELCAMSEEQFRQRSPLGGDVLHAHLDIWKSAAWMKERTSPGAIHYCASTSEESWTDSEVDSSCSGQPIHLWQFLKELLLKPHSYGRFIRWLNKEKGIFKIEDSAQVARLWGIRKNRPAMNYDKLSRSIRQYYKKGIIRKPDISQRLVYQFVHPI
# Procedure, shortened: as §1
# ETV7 = target: T10, ETV7 (Homo sapiens, UniProt Q9Y603 1-341); details: protein: recombinant; tags: N-terminal GST; dsDNA, one strand shown
# T10 sequence: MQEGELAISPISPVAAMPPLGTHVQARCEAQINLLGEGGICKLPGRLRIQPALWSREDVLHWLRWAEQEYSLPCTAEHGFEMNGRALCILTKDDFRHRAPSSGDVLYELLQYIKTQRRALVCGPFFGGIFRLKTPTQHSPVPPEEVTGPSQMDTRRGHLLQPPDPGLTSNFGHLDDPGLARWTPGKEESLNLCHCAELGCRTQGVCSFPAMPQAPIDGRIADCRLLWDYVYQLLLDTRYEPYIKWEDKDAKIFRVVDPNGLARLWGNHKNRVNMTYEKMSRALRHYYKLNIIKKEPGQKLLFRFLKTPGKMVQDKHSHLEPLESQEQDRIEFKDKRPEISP
# Procedure, shortened: as §1
# ELF5 = target: T11, ELF5 (Homo sapiens, UniProt Q9UKW6-2 1-255); details: protein: recombinant; tags: N-terminal GST; dsDNA, one strand shown
# T11 sequence: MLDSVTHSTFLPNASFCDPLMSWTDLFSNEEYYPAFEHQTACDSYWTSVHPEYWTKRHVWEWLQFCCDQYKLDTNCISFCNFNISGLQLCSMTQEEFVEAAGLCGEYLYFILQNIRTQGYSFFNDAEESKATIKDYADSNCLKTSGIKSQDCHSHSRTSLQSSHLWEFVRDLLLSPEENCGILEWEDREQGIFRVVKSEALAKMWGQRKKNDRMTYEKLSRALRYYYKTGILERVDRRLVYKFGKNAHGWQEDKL
# Procedure, shortened: as §1
# ETV3 = target: T12, ETV3 (Homo sapiens, UniProt P41162-2 1-143); details: protein: recombinant; tags: N-terminal GST; dsDNA, one strand shown
# T12 sequence: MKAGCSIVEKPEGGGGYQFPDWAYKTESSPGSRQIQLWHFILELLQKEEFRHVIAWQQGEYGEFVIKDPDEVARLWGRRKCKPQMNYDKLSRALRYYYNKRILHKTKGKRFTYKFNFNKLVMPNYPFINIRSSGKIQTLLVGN
# Procedure, shortened: as §1
# ETV6 = ETV6 (Homo sapiens, UniProt P41212 1-452); details: protein: recombinant; tags: N-terminal GST; dsDNA, one strand shown
# Sequence of ETV6 (P41212 whole entry): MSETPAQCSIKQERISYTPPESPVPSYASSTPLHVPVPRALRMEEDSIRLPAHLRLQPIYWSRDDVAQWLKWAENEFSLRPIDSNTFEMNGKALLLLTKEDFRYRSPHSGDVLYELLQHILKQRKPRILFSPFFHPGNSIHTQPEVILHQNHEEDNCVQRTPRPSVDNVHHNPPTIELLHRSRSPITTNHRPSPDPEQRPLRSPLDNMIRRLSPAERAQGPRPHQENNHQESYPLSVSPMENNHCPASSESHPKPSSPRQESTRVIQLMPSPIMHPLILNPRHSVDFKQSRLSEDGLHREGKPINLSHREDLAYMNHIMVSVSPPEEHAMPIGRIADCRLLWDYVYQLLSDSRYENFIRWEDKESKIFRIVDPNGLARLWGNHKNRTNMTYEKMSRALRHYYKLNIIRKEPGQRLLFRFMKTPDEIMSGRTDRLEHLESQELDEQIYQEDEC
# Procedure, shortened: as §1
sequence,measurement,setting,value
ATCCTA,binding signal,FEV,"1.32 fold enrichment (6-mer frequency, TF over GST control)"
same,binding signal,ETV5,"1.37 fold enrichment (6-mer frequency, TF over GST control)"
same,binding signal,HSF1,"1.61 fold enrichment (6-mer frequency, TF over GST control)"
same,binding signal,SPIC,"1.44 fold enrichment (6-mer frequency, TF over GST control)"
same,binding signal,ELF4,"1.32 fold enrichment (6-mer frequency, TF over GST control)"
same,binding signal,ELK4,"1.26 fold enrichment (6-mer frequency, TF over GST control)"
same,binding signal,ETV2,"1.41 fold enrichment (6-mer frequency, TF over GST control)"
same,binding signal,ELF3,"1.24 fold enrichment (6-mer frequency, TF over GST control)"
same,binding signal,CRX,"2.19 fold enrichment (6-mer frequency, TF over GST control)"
same,binding signal,ETV1,"1.32 fold enrichment (6-mer frequency, TF over GST control)"
same,binding signal,ERF,"1.34 fold enrichment (6-mer frequency, TF over GST control)"
same,binding signal,ETV3L,"1.32 fold enrichment (6-mer frequency, TF over GST control)"
same,binding signal,ETS2,"1.43 fold enrichment (6-mer frequency, TF over GST control)"
same,binding signal,SPDEF,"1.72 fold enrichment (6-mer frequency, TF over GST control)"
same,binding signal,ETV7,"1.37 fold enrichment (6-mer frequency, TF over GST control)"
same,binding signal,ELF5,"1.45 fold enrichment (6-mer frequency, TF over GST control)"
same,binding signal,ETV3,"1.33 fold enrichment (6-mer frequency, TF over GST control)"
same,binding signal,ETV6,"1.34 fold enrichment (6-mer frequency, TF over GST control)"
